Measured values from PubChem BioAssay (Tox21).
Inconclusive results are not listed. Active and inactive are the calls of the source. Unless noted, calls follow the shape of the dose curve; as a rule, active = well fitted curve in the direction sought with a large enough effect in the repeat runs; inconclusive = weak or mixed curves; inactive = no such curve, though single readings can be large; an effect the other way counts as inactive or inconclusive.

How the values were obtained:
[1] = qHTS assay to identify aromatase inhibitors - cell viability counter screen (AID 743084);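 also: cells stimulated with testosterone during compound exposure; nearly all actives have a fitted effect of over 55% in size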
[2] = qHTS assay to identify small molecule that activate the aryl hydrocarbon receptor (AhR) signaling pathway - cell viability counter screen (AID 743086);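 also: HepG2 liver cells carrying the AhR DRE luciferase reporter; series mostly up to about 70 µM; nearly all actives have a fitted effect of over 45% in size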
Summary of the method: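 HepG2-AhR-luc (HG2L7.5c1) cells, 4000/well, were preincubated 5 h at 37C, exposed to compound in qHTS format for 24 hr at 37C, then given CellTiter-Fluor for 30 min; viability was read as fluorescence in the reporter wells.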

[3] = molecular target: Peroxisome proliferator-activated receptor gamma (Homo sapiens) (UniProt P37231); assay: qHTS assay to identify small molecule agonists of the peroxisome proliferator-activated receptor gamma (PPARg) signaling pathway (AID 743094; active = well fitted activation curve with a large enough effect in the signal ratio in the repeat runs, not every such curve was filed as active; the % refers to the signal ratio)
Summary of the method: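 Quantitative HTS agonist mode: stable HEK293H line with UAS-beta-lactamase reporter under PPARg control, 17 h compound exposure at 37C, fluorescence after 1 h FRET substrate loading at room temperature.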

[4] = molecular target: Peroxisome proliferator-activated receptor gamma (Homo sapiens) (UniProt P37231); assay: qHTS assay to identify small molecule antagonists of the peroxisome proliferator-activated receptor gamma (PPARg) signaling pathway (AID 743191; calls by dose curve; also: series mostly up to about 63 µM; nearly all actives have a fitted effect of over 30% in size)
Summary of the method: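 GeneBLAzer PPARg UAS-bla HEK293H cells carrying a UAS-driven beta-lactamase reporter were plated at 3000 cells/well, preincubated 5 h at 37C, then given compound for 17 h at 37C; LiveBLAzer B/G FRET substrate was read after 1 h at room temperature.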

[5] = qHTS assay to identify small molecule antagonists of the peroxisome proliferator-activated receptor gamma (PPARg) signaling pathway - cell viability counter screen (AID 743194); conditions: Potency: co-treated with 50 nM rosiglitazone; also: nearly all actives have a fitted effect of over 55% in size
Summary of the method: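 PPARg-UAS-bla HEK293H cells were plated, rested 5 h at 37 C, then treated with compounds plus rosiglitazone (50 nM final) for 17 h at 37 C; viability was then read by CellTiter-Glo luminescence after 30 min at room temperature.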

[6] = qHTS assay for small molecule agonists of the antioxidant response element (ARE) signaling pathway - cell viability counter screen (AID 743203; calls by dose curve; also: nearly all actives have a fitted effect of over 55% in size)
Summary of the method: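 Seeded at 2,000 cells/well, ARE-bla HepG2 cells were incubated 5 hrs before compound addition. After 16 hrs of treatment at 37C with 5% CO2, CellTiter-Glo reagent was added and luminescence read 30 min later.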

[7] = qHTS assay for small molecule activators of the heat shock response signaling pathway - cell viability counter screen (AID 743209); also: nearly all actives have a fitted effect of over 50% in size
Summary of the method: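 First, HSE-bla HeLa cells were seeded at 1500 cells/well and kept overnight at 37 C. Next, compounds were pinned in and incubated 5 h. After the FRET substrate step, CellTiter-Glo was added and luminescence read 30 min later.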

[8] = qHTS assay to identify small molecule agonists of the peroxisome proliferator-activated receptor delta (PPARd) signaling pathway - cell viability counter screen (AID 743211); also: nearly all actives have a fitted effect of over 55% in size
Summary of the method: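 HEK293H PPARd-bla, 3000 cells/well; 5 h preincubation 37C/5% CO2; cpd in DMSO, 17 h 37C; B/G FRET substrate 2 h RT; CellTiter-Glo 30 min RT, luminescence.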

[9] = qHTS assay to identify small molecule antagonists of the peroxisome proliferator-activated receptor delta (PPARd) signaling pathway - cell viability counter screen (AID 743213); also: nearly all actives have a fitted effect of over 50% in size
Summary of the method: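 In this counter screen, HEK293H cells carrying a UAS-beta-lactamase reporter are co-treated with test compounds and 300 nM L165041 (final) for 17 h at 37 C; cell viability is quantified by CellTiter-Glo luminescence.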

[10] = qHTS assay to identify small molecule agonists of the farnesoid-X-receptor (FXR) signaling pathway - cell viability counter screen (AID 743218); also: nearly all actives have a fitted effect of over 45% in size
Summary of the method: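 Cytotoxicity counter-screen run in parallel, same wells: FXR-UAS-bla HEK 293T cells dosed 16 h at 37 C, viability read by CellTiter-Glo luminescence after 30 min at room temperature.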

[11] = qHTS assay to identify small molecule antagonists of the farnesoid-X-receptor (FXR) signaling pathway - cell viability counter screen (AID 743221; active = well fitted cell-killing curve with a large enough effect in the repeat runs, not every such curve was filed as active; also: nearly all actives have a fitted effect of over 50% in size)
Summary of the method: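 Luminescence from CellTiter-Glo measures cytotoxicity in GeneBLAzer FXR-UAS-bla HEK 293T cells. Cells were exposed to compounds with 50 uM chenodeoxycholic acid (final) for 16 h at 37 C, in wells also used for the reporter readout.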

[12] = molecular target: Vitamin D3 receptor (Homo sapiens) (UniProt P11473); assay: qHTS assay to identify small molecule agonists of the vitamin D receptor (VDR) signaling pathway (AID 743222; calls by dose curve)
Summary of the method: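 Quantitative HTS agonist-mode screen: compounds in DMSO were pin-transferred onto VDR-bla cells and incubated 16 h at 37C, 5% CO2. Reporter activity was detected with LiveBLAzer B/G FRET substrate after 2 h at room temperature.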

[13] = molecular target: Vitamin D3 receptor (Homo sapiens) (UniProt P11473); assay: qHTS assay to identify small molecule antagonists of the vitamin D receptor (VDR) signaling pathway (AID 743223; active = well fitted inhibition curve with a large enough effect in the signal ratio in the repeat runs, not every such curve was filed as active; the % refers to the signal ratio)
Summary of the method: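 Antagonist mode uses 1alpha,25-dihydroxyvitamin D3 at 3 nM final as stimulus. VDR-bla cells receive compounds in DMSO, incubate 16 h at 37C, then a beta-lactamase FRET substrate for 2 h at room temperature before fluorescence measurement.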

[14] = qHTS assay for small molecule agonists of the antioxidant response element (ARE) signaling pathway (AID 743202; active = well fitted activation curve with a large enough effect in the signal ratio in the repeat runs, not every such curve was filed as active; the % refers to the signal ratio)
Summary of the method: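 Compounds delivered in DMSO to ARE-bla HepG2 cells (2,000 cells/well, pre-incubated 5 h) and left 16 h at 37 C. LiveBLAzer B/G FRET substrate then added for 2 h at RT before fluorescence reading.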

[15] = qHTS assay for small molecule activators of the heat shock response signaling pathway (AID 743210; active = well fitted activation curve with a large enough effect in the signal ratio in the repeat runs, with a control signal flat, not every such curve was filed as active; the % refers to the signal ratio;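 also: HeLa cells with beta-lactamase reporter driven by heat shock elements; series mostly up to about 63 µM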)
Summary of the method: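 Reporter gene assay: HeLa cells stably bearing an HSE-bla construct, compound treatment 5 h at 37 C, LiveBLAzer substrate 2.5 h at RT, fluorescence intensity.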

[16] = molecular target: Peroxisome proliferator-activated receptor delta (Homo sapiens) (UniProt Q03181); assay: qHTS assay to identify small molecule agonists of the peroxisome proliferator-activated receptor delta (PPARd) signaling pathway (AID 743212; calls by dose curve)
Summary of the method: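 A PPARd-bla HEK293H line with beta-lactamase under an Upstream Activator Sequence is treated with compounds at 37 C. Substrate loading for 2 h at room temperature precedes the fluorescence measurement.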

[17] = molecular target: Peroxisome proliferator-activated receptor delta (Homo sapiens) (UniProt Q03181); assay: qHTS assay to identify small molecule antagonists of the peroxisome proliferator-activated receptor delta (PPARd) signaling pathway (AID 743215; active = well fitted inhibition curve with a large enough effect in the signal ratio in the repeat runs, not every such curve was filed as active; the % refers to the signal ratio;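 also: cells stimulated with agonist L165041 at 300 nM final during compound exposure; series mostly up to about 62 µM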)
Summary of the method: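 Inhibition of L165041-driven (300 nM final) PPARd signaling is scored in HEK293H UAS-bla cells. Exposure lasts 17 h at 37 C; beta-lactamase activity is then read by FRET substrate fluorescence after 2 h at room temperature.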

[18] = molecular target: Bile acid receptor (Homo sapiens) (UniProt Q96RI1); assay: qHTS assay to identify small molecule agonists of the farnesoid-X-receptor (FXR) signaling pathway (AID 743220; active = well fitted activation curve with a large enough effect in the signal ratio in the repeat runs, not every such curve was filed as active; the % refers to the signal ratio)
Summary of the method: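 Beta-lactamase reporter under UAS control in GeneBLAzer FXR HEK 293T cells (5000/well) measured with LiveBLAzer FRET substrate after 2 h at room temperature. Compound exposure lasted 16 h at 37C.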

[19] = molecular target: Bile acid receptor (Homo sapiens) (UniProt Q96RI1); assay: qHTS assay to identify small molecule antagonists of the farnesoid-X-receptor (FXR) signaling pathway (AID 743217; active = well fitted inhibition curve with a large enough effect in the signal ratio in the repeat runs, not every such curve was filed as active; the % refers to the signal ratio)
Summary of the method: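 Antagonist mode against 50 uM (final) chenodeoxycholic acid stimulation in FXR-bla HEK 293T cells, 16 h at 37 °C. Inhibition detected as reduced beta-lactamase activity via LiveBLAzer B/G FRET fluorescence after 2 h at room temperature.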

Measured: Potency

Chain of Peroxisome proliferator-activated receptor gamma (Homo sapiens) (P37231 whole entry, looked up): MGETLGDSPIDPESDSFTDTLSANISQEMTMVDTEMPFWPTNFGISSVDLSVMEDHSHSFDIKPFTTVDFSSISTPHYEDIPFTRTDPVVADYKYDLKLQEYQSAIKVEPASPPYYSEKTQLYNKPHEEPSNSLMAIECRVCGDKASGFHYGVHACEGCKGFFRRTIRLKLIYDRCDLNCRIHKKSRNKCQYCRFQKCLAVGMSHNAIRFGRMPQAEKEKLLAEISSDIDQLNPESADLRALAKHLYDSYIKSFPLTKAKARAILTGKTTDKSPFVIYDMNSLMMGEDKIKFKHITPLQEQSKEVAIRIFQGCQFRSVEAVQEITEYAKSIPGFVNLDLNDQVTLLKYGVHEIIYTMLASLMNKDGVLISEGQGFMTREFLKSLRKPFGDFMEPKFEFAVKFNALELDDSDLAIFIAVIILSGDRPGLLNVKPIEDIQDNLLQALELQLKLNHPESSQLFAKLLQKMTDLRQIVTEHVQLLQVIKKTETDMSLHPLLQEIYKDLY
Chain of Vitamin D3 receptor (Homo sapiens) (P11473 whole entry, looked up): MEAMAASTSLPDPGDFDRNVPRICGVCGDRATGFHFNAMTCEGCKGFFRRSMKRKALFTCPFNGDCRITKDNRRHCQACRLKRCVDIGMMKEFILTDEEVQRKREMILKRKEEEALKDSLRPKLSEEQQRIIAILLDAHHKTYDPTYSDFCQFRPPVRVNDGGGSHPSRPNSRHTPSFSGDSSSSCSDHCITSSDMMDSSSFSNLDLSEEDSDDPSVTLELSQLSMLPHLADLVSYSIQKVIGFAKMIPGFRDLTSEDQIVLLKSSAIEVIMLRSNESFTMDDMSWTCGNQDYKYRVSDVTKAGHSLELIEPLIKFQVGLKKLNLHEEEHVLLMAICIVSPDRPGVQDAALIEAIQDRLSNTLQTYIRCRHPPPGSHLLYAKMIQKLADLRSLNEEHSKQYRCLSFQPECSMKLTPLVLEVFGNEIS
Chain of Bile acid receptor (Homo sapiens) (Q96RI1 whole entry, looked up): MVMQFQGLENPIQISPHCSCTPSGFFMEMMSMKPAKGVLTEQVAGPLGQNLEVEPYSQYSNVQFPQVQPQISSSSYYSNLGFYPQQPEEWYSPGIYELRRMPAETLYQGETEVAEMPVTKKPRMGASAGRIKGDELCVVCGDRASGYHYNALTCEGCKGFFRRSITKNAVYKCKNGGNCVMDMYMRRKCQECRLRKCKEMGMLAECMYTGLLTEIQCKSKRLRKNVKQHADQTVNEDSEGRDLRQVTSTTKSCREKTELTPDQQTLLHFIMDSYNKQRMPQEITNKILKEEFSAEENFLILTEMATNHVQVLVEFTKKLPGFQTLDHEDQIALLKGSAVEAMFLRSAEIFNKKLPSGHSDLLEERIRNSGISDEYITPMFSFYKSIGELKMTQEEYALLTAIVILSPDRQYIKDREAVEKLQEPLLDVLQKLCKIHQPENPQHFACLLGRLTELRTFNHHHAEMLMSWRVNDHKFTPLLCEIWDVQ
Chain of Peroxisome proliferator-activated receptor delta (Homo sapiens) (Q03181 whole entry, looked up): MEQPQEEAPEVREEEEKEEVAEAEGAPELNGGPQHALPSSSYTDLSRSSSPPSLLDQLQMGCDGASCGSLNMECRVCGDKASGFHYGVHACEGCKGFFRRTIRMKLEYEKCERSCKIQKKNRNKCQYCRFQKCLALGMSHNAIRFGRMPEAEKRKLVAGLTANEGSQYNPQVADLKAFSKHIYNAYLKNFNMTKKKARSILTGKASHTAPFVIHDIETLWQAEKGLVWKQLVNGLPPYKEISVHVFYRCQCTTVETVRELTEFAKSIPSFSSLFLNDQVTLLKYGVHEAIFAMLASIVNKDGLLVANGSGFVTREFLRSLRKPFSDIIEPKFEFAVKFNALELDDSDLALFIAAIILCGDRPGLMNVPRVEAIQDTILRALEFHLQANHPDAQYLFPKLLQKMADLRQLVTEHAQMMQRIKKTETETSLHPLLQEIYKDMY

S=C=S
not listed: [14] | [15] | [16] | [17] | [18] | [19]
inactive: all other assays above

CNC(=O)O/N=C(/CSC)C(C)(C)C
not listed: [4] | [16] | [17] | [18] | [19]
inactive: all other assays above

C=C(Cl)CCl
not listed: [3] | [6] | [9] | [11] | [14] | [18] | [19]
inactive: all other assays above

O=C1CC(=O)NC(=O)N1
not listed: [3] | [19]
inactive: all other assays above

CN1COCN(Cc2cnc(Cl)s2)/C1=N\[N+](=O)[O-]
not listed: [4] | [9] | [14] | [18] | [19]
inactive: all other assays above

CCOC(=O)Nc1cccc(OC(=O)Nc2ccccc2)c1
not listed: [4] | [12] | [18] | [19]
inactive: all other assays above

COc1ccc(CN2CCNCC2)c(OC)c1OC
not listed: [12] | [13] | [14] | [15]
inactive: all other assays above

C=CCCC#N
not listed: [4] | [7] | [12] | [13] | [14] | [17] | [18] | [19]
inactive: all other assays above

C=CC(=O)OCCN(C)C
not listed: [4] | [13] | [18] | [19]
inactive: all other assays above

CN(C)C1CCCCC1
not listed: [4] | [5] | [6] | [9] | [15] | [18] | [19]
inactive: all other assays above

NC1(c2ccccc2)CCCCC1
not listed: [3] | [9] | [12] | [13] | [18] | [19]
inactive: all other assays above

CNC(=O)Oc1cc(C)c(N(C)C)c(C)c1
not listed: [4] | [12] | [13] | [15] | [18]
inactive: all other assays above

CCC(C)(C#N)N=NC(C)(C#N)CC (stereo unspecified)
not listed: [9] | [11] | [12] | [13] | [14] | [15] | [18] | [19]
inactive: all other assays above
